Inconclusive results are not listed. A number with no mark means an inactive call. Activity calls are given as the source filed them. Calls follow the shape of the dose curve; as a rule, active = well fitted inhibition curve with a large enough effect in the signal ratio in the repeat runs (not every such curve was filed as active); inconclusive = weak or mixed curves, or effect the other way; inactive = no such curve, though single readings can be large or run the other way; the % refers to the signal ratio.
Target: Androgen receptor (Homo sapiens) (UniProt P10275)
Sequence (P10275 whole entry, looked up): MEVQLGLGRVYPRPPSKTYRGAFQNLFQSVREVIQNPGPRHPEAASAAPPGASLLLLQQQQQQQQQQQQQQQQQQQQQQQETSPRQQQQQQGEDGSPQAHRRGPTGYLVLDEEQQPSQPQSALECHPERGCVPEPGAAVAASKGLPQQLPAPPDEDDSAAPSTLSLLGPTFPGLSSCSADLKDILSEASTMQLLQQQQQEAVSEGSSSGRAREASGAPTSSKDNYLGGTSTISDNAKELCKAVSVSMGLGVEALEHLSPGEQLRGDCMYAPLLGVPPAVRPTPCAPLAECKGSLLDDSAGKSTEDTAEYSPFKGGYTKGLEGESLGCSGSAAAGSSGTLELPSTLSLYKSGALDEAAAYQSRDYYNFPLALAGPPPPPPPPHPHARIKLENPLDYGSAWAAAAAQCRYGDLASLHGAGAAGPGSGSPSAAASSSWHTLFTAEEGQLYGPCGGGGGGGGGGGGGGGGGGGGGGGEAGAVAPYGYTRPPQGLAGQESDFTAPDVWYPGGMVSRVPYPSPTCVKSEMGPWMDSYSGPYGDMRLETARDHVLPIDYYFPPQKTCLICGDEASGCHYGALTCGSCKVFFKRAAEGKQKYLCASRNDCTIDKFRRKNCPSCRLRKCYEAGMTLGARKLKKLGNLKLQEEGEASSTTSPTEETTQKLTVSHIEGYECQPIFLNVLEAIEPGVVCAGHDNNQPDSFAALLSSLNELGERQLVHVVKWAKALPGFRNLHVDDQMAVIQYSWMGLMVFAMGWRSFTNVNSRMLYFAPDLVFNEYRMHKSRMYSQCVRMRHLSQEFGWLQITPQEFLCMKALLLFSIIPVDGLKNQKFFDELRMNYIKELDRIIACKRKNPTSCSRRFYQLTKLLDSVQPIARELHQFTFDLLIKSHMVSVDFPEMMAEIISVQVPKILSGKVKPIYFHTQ
Assay: qHTS assay to identify small molecule antagonists of the androgen receptor (AR) signaling pathway (AID 743035)
Conditions: HEK293 AR-UAS-bla, R1881-stimulated, beta-lactamase FRET, 16 h; series mostly up to 58.5 µM; activity change, negative = inhibition: at the top concentration
Excerpt: National Center for Advancing Translational Sciences [NCATS]
NIH Chemical Genomics Center [NCGC]
U.S. Environmental Protection Agency [EPA]
National Institutes of Environmental Health Sciences [NIEHS]
National Toxicology Program [NTP]
U.S. Food and Drug Administration [FDA]
Androgen receptor (AR), a nuclear hormone receptor, plays a critical role in AR-dependent prostate cancer and other androgen related diseases. Endocrine disrupting chemicals (EDCs) and their interactions with steroid hormone receptors like AR may cause disruption of normal endocrine function as well as interfere with metabolic homeostasis, reproduction, developmental and behavioral functions. To identify the compounds that inhibit AR signaling, GeneBLAzer AR-UAS-bla-GripTite cell line (Invitrogen, Carlsbad, CA, USA) containing a beta-lactamase reporter gene under control of an Upstream Activator Sequence (UAS) stably integrated into HEK293 cells was used to screen the Tox21 10K compound library.
Tox21 Assay Protocol Summary:
AR-bla cells were dispensed at 2,000 cells/5 uL of assay medium per well into black wall/clear-bottom 1536-well plates using a Multidrop Combi (ThermoFisher Scientific, Waltham, MA) dispenser. After the assay plates were incubated at a 37C and 5% CO2 for 4 hr, 23 nL of compounds dissolved in DMSO, positive controls or DMSO only was transferred to the assay plate by a Pintool station (Kalypsys, San Diego, CA), followed by addition of 1 uL of agonist (R1881) in culture medium using a Bioraptr Flying Reagent Dispenser (FRD) workstation (Beckman Coulter, Indianapolis, IN, USA). The plates were incubated at a 37C and 5% CO2 for 16 h. After 1 uL of LiveBLAzerTM B/G FRET substrate was added using a Bioraptr FRD, the plates were incubated at room temperature for 2 h and fluorescence intensity was measured by an Envision plate reader (PerkinElmer, Shelton, CT).
% is scaled to controls: 0 for no effect and ±100 for the full control effect; potency is read from the fitted curve at half-maximal effect.

| SMILES | Potency | activity change, negative = inhibition |
| --- | --- | --- |
| COC(=O)C1=C(C)NC(C)=C(C(=O)OC(C)(C)CN(C)CCC(c2ccccc2)c2ccccc2)C1c1cccc([N+](=O)[O-])c1 (stereo not drawn) | 23.9 µM (active) |  |
| CCCCCCCC(=O)OCCCCCC |  | 0.981% |
| O=C(Oc1ccccc1)c1ccc2ccccc2c1O |  | -5.96% |
| CCOC(=O)c1ccc(NC(=O)CN2CCCCC2)cc1 |  | -8.71% |
| CC1CCC(C(C)CS)CC1S (stereo not drawn) |  | 4% |
| BrC(Br)C(Br)Br |  | 1.09% |
| O=C(O)CCC(=O)c1ccc(-c2ccccc2)cc1 |  | -7.64% [at 27 µM] |
| C1=CCC2CC=CC2C1 (stereo not drawn) |  | 11.8% |
| Nc1c(Cl)cc(Cl)cc1[N+](=O)[O-] |  | -18.2% |
| COC(=O)CC(C(C)=O)C(=O)OC (stereo not drawn) |  | -1.02% |
| CCCCCCCCCCCCCOS(=O)(=O)O |  | -3.81% |
| O=C1CC[C@@H](C(=O)O)N1 |  | 1.75% |
| Nc1ccc(F)cc1 |  | -29% [at 78.9 µM] |
| CCCCCCCCCCCCCC(=O)OCC(O)CO (stereo not drawn) |  | 2.68% |
| CC1CCCC(=O)C1=O (stereo not drawn) |  | 2.66% |
| O=C(C(=O)c1ccco1)c1ccco1 |  | -0.955% [at 78.9 µM] |
| CCc1ccc(C)cc1 |  | 4.93% |
| Cc1cn([C@H]2C[C@H](F)[C@@H](CO)O2)c(=O)[nH]c1=O |  | -25.9% |
| CCN(CC)c1ccc(C(=C2C=CC(=[N+](CC)CC)C=C2)c2ccc(S(=O)(=O)O)cc2S(=O)(=O)[O-])cc1 |  | -7.58% |
| CCC(C)(C)C(=O)O |  | 0.991% |
| CN1C(CSCC(F)(F)F)Nc2cc(Cl)c(S(N)(=O)=O)cc2S1(=O)=O (stereo not drawn) |  | -4.95% |
| C=Cc1ccc(OC(C)=O)cc1 |  | 12.9% |
| CCC(CO)(CO)CO |  | -0.517% [at 78.9 µM] |

From PubChem BioAssay (Tox21)
